High-throughput results (PubChem BioAssay)
FGF22 binding – FGF22 (human) thermal shift binding; activity (Tm shift, normalised), % at 9.99 µM; actives 1.5% (n = 340,000); AID 651658; recombinant FGF22 thermal shift, SYPRO orange fluorescence; percent of sucrose octasulfate shift, DMSO zero;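 active = mean Tm shift, scaled 0 neutral to 100 positive control, at about 1.3% or above, every replicate too, limit read from the data; inconclusive = no clear call, values can overlap the other calls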
Target sequence (Q9HCT0 whole entry, looked up): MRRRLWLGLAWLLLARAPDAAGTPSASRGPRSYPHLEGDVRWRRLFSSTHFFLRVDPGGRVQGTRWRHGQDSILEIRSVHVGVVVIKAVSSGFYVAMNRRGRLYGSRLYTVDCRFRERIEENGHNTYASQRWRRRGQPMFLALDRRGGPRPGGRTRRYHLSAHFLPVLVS
CDK5 p35 inh – CDK5/p35 (human) kinase inhibition | Recombinant CDK5/p35, ADP-Glo luminescence, 60 min | inhibition, % at 10 µM | actives 0.01% (n = 330,000) | AID 488839;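 active = highest replicate inhibition of at least 50% and at least 75% of replicates reaching 50%; inconclusive = only one of the two criteria met; inactive = both criteria failed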;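 also: plate controls were DMSO neutral control for no effect and GW8510 at 10 µM for full effect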
dFosB activator – mouse delta FosB homodimer activation; purified delta FosB, TAMRA-CDK5 oligo fluorescence polarization; percent of positive-control signal above neutral wells; activation, % at 25 µM; P13346; actives 0.99% (n = 340,000); AID 493131;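 active = mean activation above about 17%, with every replicate also reaching it, limit read from the data, passing the limit was not always enough; inconclusive = only one of the two conditions met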
PglD DTNB – inhibitors of Campylobacter jejuni PglD acetyltransferase | purified PglD enzyme, DTNB colorimetric CoA detection | inhibition, % at 12.5 µM | actives 0.098% (n = 360,000); in the data active = inhibition above about 16%, passing the limit was not always enough; inconclusive = no clear call, values can overlap the other calls
PvdQ acylase – blocks Pseudomonas aeruginosa PvdQ acylase activity | purified PvdQ acylase, fluorescence plate reader | inhibition, % at 10 µM | actives 0.063% (n = 340,000) | AID 488965; in the data active = inhibition above about 30%, passing the limit was not always enough; inconclusive = no clear call, values can overlap the other calls;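 also: 0% = vehicle neutral wells and 100% = reference inhibitor wells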
SIRT5 inh – blocks human SIRT5 desuccinylation of peptide; actives 1.1% (n = 330,000); inhibition, % at 15 µM; Purified SirT5, succinyl-peptide AMC, trypsin-coupled fluorescence; Q9NXA8; in the data active = inhibition above about 15%; inconclusive = no clear call, values can overlap the other calls
Target sequence (Q9NXA8 whole entry, looked up): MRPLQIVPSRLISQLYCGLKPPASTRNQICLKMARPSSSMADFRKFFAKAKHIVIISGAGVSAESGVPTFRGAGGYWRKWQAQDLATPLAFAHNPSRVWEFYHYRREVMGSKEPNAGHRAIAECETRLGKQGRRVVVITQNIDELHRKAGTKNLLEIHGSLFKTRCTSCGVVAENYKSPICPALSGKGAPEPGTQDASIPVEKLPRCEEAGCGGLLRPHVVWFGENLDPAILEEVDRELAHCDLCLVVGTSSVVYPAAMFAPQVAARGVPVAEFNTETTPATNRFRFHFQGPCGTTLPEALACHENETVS
Starred values were filed as active, the others as inactive; ? = inconclusive; . = not tested or not shown. Sampled rows, rich in hits. Any-hit rate of the full collection: about 2.8%.

SMILES	FGF22 binding	CDK5 p35 inh	dFosB activator	PglD DTNB	PvdQ acylase	SIRT5 inh
C[C@@H]1CN([C@@H](C)CO)C(=O)c2cc(NS(=O)(=O)c3cn(C)cn3)ccc2O[C@@H](C)CCCCO[C@@H]1CN(C)Cc1ccc(C(F)(F)F)cc1	0	.	.	1	.	15*
O=C(Nc1ccccc1C(=O)O)c1cc(S(=O)(=O)Nc2ccccc2)ccc1Cl	2.8*	-2	-7	-3	-7	23*
O=c1[nH]nc(CNc2cccc(C(F)(F)F)c2)c2ccccc12	0	1	-5	-2	-14	-3
CC(C)NC(=O)Nc1ccc2c(c1)C(=O)N([C@@H](C)CO)C[C@@H](C)[C@H](CN(C)Cc1ccc(C(=O)O)cc1)OCCCC[C@H](C)O2	1.6*	.	.	-1	.	0
C[C@H]1CN([C@@H](C)CO)C(=O)c2cccc(NS(C)(=O)=O)c2O[C@@H]1CN(C)Cc1ccccc1	0	.	.	-2	.	3
C[C@@H]1CCCCO[C@@H](CN(C)C)[C@H](C)CN([C@H](C)CO)C(=O)c2cc(NS(=O)(=O)c3ccc(Cl)cc3)ccc2O1	0	.	.	1	.	5
O=C([C@@H]1[C@@H](CO)[C@@H]2Cn3c(cccc3=O)[C@@H]2N1CCC(F)(F)F)N1CCCCC1	0	.	.	-1	.	9
CC(=O)N1CC(=O)N2[C@H](C1)[C@H](c1ccc(-c3ccncc3)cc1)[C@@H]2CO	.	.	.	.	.	2
Cc1nc(CN2CCCCC2)cc(=O)[nH]1	43*	1	-3	-4	7	-7
COc1ccc(C(=O)NC(=S)N2CCCc3ccccc32)cc1OC	0	1	-9	2	8	112*
S=C(Nc1ccc(Cl)c(Cl)c1)N1CCN(c2ccccn2)CC1	0	1	?	-5	-11	-7
O=[N+]([O-])c1ccccc1S(=O)(=O)N/C(=N/S(=O)(=O)c1ccccc1)c1ccccc1	43*	1	-1	-2	3	.
N#C[C@H]1[C@H](c2ccc(C3=CCCC3)cc2)[C@@H](CO)N1C(=O)NC1CCCC1	0	.	.	1	.	2
Cc1ccc(C(C)C)c(OCC(=O)NN2C(=O)c3ccccc3C2=O)c1	0	-2	2	5	-3	0
O=C(COC(=O)c1ccc2ccccc2n1)Nc1cccc(S(=O)(=O)NC2=NCCCCC2)c1	43*	2	-14	.	-13	0
COc1ccc(C(CNC(=O)c2oc3ccc(OC)cc3c2C)N2CCCC2)cc1 (configuration not stated)	0	-4	10	-2	-5	-3
CCN(CC(=O)Nc1cc(Cl)ccc1C)C(=O)COc1ccccc1F	44*	-2	-14	.	-4	-4
C[C@H](CO)N1C[C@H](C)[C@H](CN(C)C(=O)Nc2ccccc2)Oc2ccc(NC(=O)CCC(F)(F)F)cc2CC1=O	0	.	.	-4	.	0
Cc1ccccc1S(=O)(=O)NC(=O)C1(C)CCN1C(=O)CCc1cccs1 (configuration not stated)	0	.	.	3	.	-1
C[C@H](CO)N1C[C@H](C)[C@@H](CN(C)S(=O)(=O)c2ccc(Cl)cc2)Oc2c(NS(=O)(=O)c3cn(C)cn3)cccc2C1=O	0	.	.	1	.	1
CN(C)CCCN(C(=O)c1ccc(S(=O)(=O)N(C)C)cc1)c1nc2cc3c(cc2s1)OCO3	43*	-2	0	4	-2	1
O=C1O[C@@H](c2ccccc2)[C@@H](c2ccccc2)N2[C@@H](c3ccc(OCCO)cc3)[C@]3(C(=O)Nc4ccc(C#CCCO)cc43)[C@@H](C(=O)N3CCN(c4ncccn4)CC3)[C@H]12	0	.	.	2	.	-4
COc1cc(/C=C2\SC(=S)N(NS(=O)(=O)c3ccccc3)C2=O)ccc1O	0	0	21*	-9	11	1
CC(=O)Nc1cccc(NC(=O)Nc2cccc(F)c2)c1	45*	0	0	.	-4	-2
COc1ccc(S(=O)(=O)Nc2cccc3c2O[C@H](CN(C)S(=O)(=O)c2c(C)noc2C)[C@H](C)CN([C@@H](C)CO)C3=O)cc1	0	.	.	4	.	0
SMILES	FGF22 binding	CDK5 p35 inh	dFosB activator	PglD DTNB	PvdQ acylase	SIRT5 inh
CCCCCCN1C[C@@H](O)[C@H](n2cc(COC(=O)c3ccccc3)nn2)C[C@@H]1c1ccc(C)cc1	0	.	.	-5	.	24*
CCN(CC)CCOc1ccc2c(c1)C(=NO)c1cc(OCCN(CC)CC)ccc1-2	.	1	56*	1	-16	.
C#CCOc1ccccc1CNc1ccccc1	43*	0	3	.	2	10
COc1ccc(CN(C)C[C@H]2Oc3c(NS(=O)(=O)c4cccs4)cccc3C(=O)N([C@@H](C)CO)C[C@@H]2C)cc1	0	.	.	3	.	3
CC1CCc2c(sc3ncn(Cc4ccc(C(=O)O)cc4)c(=O)c23)C1 (configuration not stated)	43*	-6	-6	-4	-3	-4
O=C(CN1CCOCC1)N[C@H]1CC[C@H](CCNC(=O)C2CCCCC2)O[C@H]1CO	0	.	.	0	.	9
COc1ccc2c3c(n(C)c2c1)[C@@H](CO)N(C(C)=O)CC31CCN(C(=O)NC(C)C)CC1	0	.	.	.	.	0
FC(F)(F)c1cccc(Cc2noc(CN3CCCC3)n2)c1	0	-1	4	.	-14	-2
O=C(c1cc([N+](=O)[O-])ccc1N1CCOCC1)N1CCOCC1	43*	-1	4	-5	4	2
COc1ccc(C)cc1N(C)C(=O)Cc1c(C(=O)O)n(C)c2ccccc12	0	-1	8	0	-2	29*
Cc1cnc(NC(=O)c2cc3ccccc3o2)s1	0	2	-11	.	-17	112*
O=c1c2ccccc2c2ccccc2c(=O)n1Cc1ccc2c(c1)OCO2	0	.	.	.	.	.
COCCNC(=O)C[C@@H]1C[C@@H]2c3cc(NS(=O)(=O)c4ccc(F)cc4)ccc3O[C@@H]2[C@@H](CO)O1	0	.	.	0	.	.
CC[C@]12c3[nH]c4cc(-c5ccco5)ccc4c3CCN1C(=O)[C@@H](CC(=O)NC/C=C(\C)CCC=C(C)C)C[C@@H]2C(=O)N1CCN(C(=O)c2ccco2)CC1	.	-1	-13	0	-11	.
COCc1ccc(CN2CCc3c([nH]c4ccccc34)C2CC(C)C)o1 (configuration not stated)	43*	1	-4	0	-12	-5
COc1cccc(/C=N/NC(=O)c2cc3cc([N+](=O)[O-])ccc3s2)c1O	0	0	41*	1	-6	1
Cc1ccc(S(=O)(=O)N(C)C[C@H]2Oc3ccc(NC(=O)Nc4ccc(F)cc4)cc3C(=O)N([C@H](C)CO)C[C@H]2C)cc1	0	.	.	1	.	0
CCCCn1c(N)c(N(CC(C)C)C(=O)CSCc2ccc(Cl)c(Cl)c2)c(=O)[nH]c1=O	0	0	-17	0	0	17*
OCC#Cc1ncc(C(F)(F)F)cc1Cl	43*	-10	7	.	-25	5
Cc1noc(C)c1NC(=O)N[C@@H]1C=C[C@@H](CC(=O)Nc2ccccc2)O[C@@H]1CO	0	.	.	-1	.	0
CC(C)N(C(=O)COC(=O)c1ccc(Cl)s1)c1ccccc1	0	-1	0	-3	-3	-1
CC[C@@]12C(=O)N(c3ccc(C)cc3)C(=O)N1[C@H](c1ccc(OC)cc1)[C@@H]1C(=O)N(C(C)(C)C)C(=O)[C@@H]12	0	2	2	2	-3	20*
